# Test results taken from PubChem BioAssay (Tox21).
# Results filed as inconclusive are left out. A call without a number means that no potency is given here. The source made the active and inactive calls. Calls follow the shape of the full dose curve.
# Assay: qHTS assay to identify small molecule agonists of the hypoxia (HIF-1) signaling pathway - cell viability counter screen (AID 1224844); also: nearly all actives have a fitted effect of over 50% in size
# Conditions: HRE-bla ME-180 viability, CellTiter-Glo luminescence, 17 h; series mostly up to 76.8 µM
# Text: National Center for Advancing Translational Sciences [NCATS]
# NIH Chemical Genomics Center [NCGC]
# U.S. Environmental Protection Agency [EPA]
# National Institutes of Environmental Health Sciences [NIEHS]
# National Toxicology Program [NTP]
# U.S. Food and Drug Administration [FDA]
# Hypoxia-inducible factor-1 (HIF-1) is the major hypoxia-regulated transcription factor that controls cellular responses to low oxygen concentration. HIF-1 is composed of two subunits: hypoxia responsive HIF-1-alpha and constitutively expressed HIF-1-beta, which is also known as aryl hydrocarbon receptor nuclear translocator. During hypoxic conditions, HIF-1-alpha heterodimerizes with HIF-1-beta and translocates into the nucleus where the HIF-1 complex binds to the hypoxia-response element (HRE) and activates expression of target genes such as VEGF (vascular endothelial growth factor). The HIF-1 pathway is essential to normal growth and development, and is involved in the pathophysiology of cancer, inflammation, and ischemia.
# Using a beta-lactamase reporter-gene under control of the hypoxia response element, a cell-based assay [CellSensor(TM) HRE-bla ME-180 from Life Technologies, Carlsbad, CA] was used to measure hypoxia-induced signaling. Tox21 10K library compounds were measured for their ability to induce the reporter gene activity. The cytotoxicity of the Tox21 compound library against HRE-bla ME-180 cell line was tested in parallel by measuring cell viability using CellTiter-Glo assay (Promega, Madison, WI) in the same assay wells.
# Tox21 Assay Protocol Summary:
# HRE-bla ME-180 cells were dispensed at 2,000 cells per well in 6 uL of assay medium containing 0.5% dialyzed FBS into black wall/clear-bottom 1536-well plates using a Multidrop Combi (Thermo Scientific, Waltham, MA) dispenser. After the assay plates were incubated at 37C and 5% CO2 for 5 hrs, 23 nL of compounds dissolved in DMSO, positive controls or DMSO only was transferred to each well of the assay plate using a Pintool station (Kalypsys, San Diego, CA). The assay plates were incubated at 37C and 5% CO2 for 17 hrs. One uL of LiveBLAzerTM B/G FRET substrate (CCF4-AM) (Life Technologies) was added to each well using a Flying Reagent Dispenser (FRD, Aurora Discovery, San Diego, CA). After 2 hr incubation at room temperature, fluorescence intensity (405 nm excitation, 460 nm and 530 nm emissions) was measured using an Envision plate reader (PerkinElmer, Shelton, CT). For cytotoxicity, 4 ul/well of CellTiter-Glo reagent was added into the assay plates using an FRD. After 30 min incubation at room temperature, the luminescence intensity was measured using a ViewLux plate reader (PerkinElmer).
row,Structure (SMILES),Potency
1,CC(C)(C)C1(CCc2ccc(Cl)cc2)CO1 (stereo not given),inactive
2,Cc1cn([C@H]2C[C@H](F)[C@@H](CO)O2)c(=O)[nH]c1=O,inactive
3,O=C(c1ccccc1)c1ccc(O)cc1,inactive
4,C=C(C)C(=O)OCCC(F)(F)C(F)(F)C(F)(F)C(F)(F)C(F)(F)C(F)(F)F,inactive
5,O=C(O)CN1C(=O)c2cccc3cccc(c23)C1=O,inactive
6,CCC(C)(C)C(=O)O,inactive
7,CC(=O)NCCO,inactive
8,CCOC(=O)Oc1ccc(CCNC(=O)[C@H](CCSC)NC(C)=O)cc1OC(=O)OCC,inactive
9,CCCCCCCCCCCCCCCCCC(=O)OCC(CC)CCCC (stereo not given),inactive
10,COc1ccc(C(=O)NCc2ccc(OCCN(C)C)cc2)cc1OC,inactive
11,CC(O)Cn1cnc2c1c(=O)n(C)c(=O)n2C (stereo not given),inactive
12,O=C(O)c1cccc(Oc2ccccc2)c1,inactive
13,CCc1ccc(C)cc1,inactive
14,CC(CCc1ccc(O)cc1)NCCc1ccc(O)c(O)c1 (stereo not given),inactive
15,CC(C)Cc1ccc(CC(=O)O)cc1,inactive
16,CC(CO)(CO)C(=O)O,inactive
17,CCN(CC)C(=O)/C(C#N)=C/c1cc(O)c(O)c([N+](=O)[O-])c1,inactive
18,O=c1[nH][nH]c(=O)c2cc([N+](=O)[O-])ccc12,inactive
19,CC(=O)OCCC1CCCCC1,inactive
20,CCCCCCCCCCCCCC(=O)OCC(O)CO (stereo not given),inactive

row,Structure (SMILES),Potency
1,CCCOC(=O)c1c(Cl)c(Cl)c(Cl)c(Cl)c1C(=O)OCCC,inactive
2,Nc1ccc(F)cc1,inactive
3,CCCCOCCOC(=O)c1cccnc1,inactive
4,CCCCCC,inactive
5,O=[N+]([O-])c1ccc2ncccc2c1,inactive
6,CC(CN(CCN(CC(C)OCCO)CC(C)OCCO)CC(C)OCCO)OCCO (stereo not given),inactive
7,CCOC(=O)c1ccc(NC(=O)CN2CCCCC2)cc1,inactive
8,Cc1cc(CCC(=O)OCCOCCOCCOC(=O)CCc2cc(C)c(O)c(C(C)(C)C)c2)cc(C(C)(C)C)c1O,inactive
9,CC1CCc2nccnc21 (stereo not given),inactive
10,O=P(O)(O)Oc1ccccc1,inactive
11,O=C(O)CCC(=O)c1ccc(-c2ccccc2)cc1,inactive
12,CC(=O)N[C@@H](Cc1ccc(O)cc1)C(=O)O,inactive
13,COc1ccc2nc(S(=O)Cc3ncc(C)c(OC)c3C)[nH]c2c1 (stereo not given),inactive
14,CC(C)(O)CCc1ccccc1,inactive
15,CC(=O)Oc1cccc(O)c1,inactive
16,O=C(NC(Cc1cc(=O)[nH]c2ccccc12)C(=O)O)c1ccc(Cl)cc1 (stereo not given),inactive
17,CCCCCCCCCCCCCCCC(=O)OCC,inactive
18,CC12CC3CC(C)(C1)CC(N)(C3)C2,inactive
19,CCCCCCCC(=O)Oc1c(Br)cc(C#N)cc1Br,inactive
20,CCC1CCC(CCC(=O)O)C1 (stereo not given),inactive
